Values without a mark were called inactive. Inconclusive results are not listed. A call without a number means that no potency is given here. Active and inactive are the calls of the source. Unless noted, the call rests on the fitted dose curve; in most records, active means well fitted curve in the direction sought with a large enough effect in the repeat runs; inconclusive means weak or mixed curves; inactive means no such curve, though single readings can be large; an effect the other way counts as inactive or inconclusive.
Experiments:
[1] = qHTS assay to identify small molecule agonists of the hypoxia (HIF-1) signaling pathway - cell viability counter screen (AID 1224844; calls by dose curve; further: nearly all actives have a fitted effect of over 50% in size)
Method in brief: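 Cytotoxicity was measured in parallel with the HRE-driven beta-lactamase readout: after 17 hrs of compound exposure at 37C, HRE-bla ME-180 cells received CellTiter-Glo and luminescence was recorded 30 min later.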

[2] = qHTS assay to identify small molecule agonists of H2AX (AID 1224845; active means well fitted activation curve with a large enough effect in the signal ratio in the repeat runs, not every such curve was filed as active; the % refers to the signal ratio)
Method in brief: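 Wild-type CHO-K1 cells plated overnight, then exposed 3 hr at 37C to compounds at 15 concentrations (0.76% DMSO). Lysed, then HTRF anti-pH2AX(S139)-cryptate/anti-H2AX-d2 detection after 24 hr at room temperature; emissions 665 and 620 nm.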

[3] = qHTS assay to identify small molecule agonists of the hypoxia (HIF-1) signaling pathway (AID 1224846; active means well fitted activation curve with a large enough effect in the signal ratio in the repeat runs, not every such curve was filed as active; the % refers to the signal ratio)
Method in brief: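 Compounds from the Tox21 10K library, dissolved in DMSO, are tested for induction of a hypoxia response element–controlled beta-lactamase reporter in ME-180 cells. Exposure lasts 17 hrs at 37C after a 5 hr settling period, followed by CCF4-AM FRET substrate.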

[4] = qHTS assay to identify small molecule agonists of H2AX - cell viability counter screen (AID 1224847; calls by dose curve; further: nearly all actives have a fitted effect of over 30% in size; further: potency means the concentration at half of the fitted maximal effect)
Method in brief: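 CHO-K1 wt, 1000 cells/well, o/n 37C; cpds 15 conc, 3 h 37C, 0.76% DMSO; CellTiter-Glo, 30 min RT, luminescence.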

[5] = qHTS assay to identify small molecule antagonists of the estrogen related receptor (ERR) signaling pathway from Tox21 library (AID 1224848); further: nearly all actives have a fitted effect of over 50% in size; further: potency means the concentration at half of the fitted maximal effect
Method in brief: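 Tox21 10K compounds in DMSO tested for ERR pathway antagonism in NTP's ERR cell line; 18 h, 37 C exposure; ONE-Glo luminescence.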

[6] = qHTS assay to identify small molecule agonists of the estrogen related receptor (ERR) signaling pathway from Tox21 library (AID 1224849; calls by dose curve; further: nearly all actives have a fitted effect of over 15% in size); conditions: ERR reporter cell line, ONE-Glo luciferase, 18 h; at 92.4 µM (top of the series) unless noted
Method in brief: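 Cells carrying the ERR reporter were plated and allowed to settle for 6 h, exposed to library compounds for 18 h at 37 C, then lysed with ONE-Glo and luminescence measured.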

[7] = qHTS RealTime-Glo MT Cell Viability Assay in HepG2 cells - 24 hour (AID 1224867); further: nearly all actives have a fitted effect of over 50% in size
Method in brief: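 HepG2 cells were seeded at 600 cells/well together with NanoLuc luciferase and a cell-permeant prosubstrate, preincubated 5 h at 37 C/5% CO2, then pin-dosed with compounds in DMSO. Nonlytic luminescence from viable cells was read at each time point.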

[8] = qHTS RealTime-Glo MT Cell Viability Assay in HEK293 cells - 32 hour (AID 1224868); further: nearly all actives have a fitted effect of over 50% in size; further: potency means the concentration at half of the fitted maximal effect
Method in brief: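 HEK293 cells were seeded at 600 cells/well together with NanoLuc luciferase and cell-permeant prosubstrate, preincubated 5 h at 37 C/5% CO2, then given compound in DMSO by pintool. Luminescence from viable-cell prosubstrate reduction was read repeatedly over 40 h.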

[9] = A CellTox Green Cytotoxicity Assay to monitor cytotoxicity in HEK293 cells - 0 hour (AID 1224869); further: nearly all actives have a fitted effect of over 50% in size
Method in brief: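 Cells (HEK293, 600/well) and dye reagent are dispensed together. After 5 h at 37 C, 23 nL compound is pinned in. Plates stay at 37 C for 40 h with fluorescence read at 0h, 8h, 16h, 24h, 32h and 40h.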

[10] = qHTS RealTime-Glo MT Cell Viability Assay in HepG2 cells - 40 hour (AID 1224870); further: nearly all actives have a fitted effect of over 50% in size
Method in brief: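 HepG2 cells mixed with RealTime-Glo MT reagents (NanoLuc plus cell-permeant prosubstrate) were seeded at 600 cells/well, incubated 5 h at 37 C/5% CO2, then pinned with compounds in DMSO; nonlytic luminescence tracked viability during 40 h treatment.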

| SMILES | Potency [1] | Potency [2] | Potency [3] | Potency [4] | Potency [5] | activity change, positive = activation [6] | Potency [7] | Potency [8] | Potency [9] | Potency [10] |
| --- | --- | --- | --- | --- | --- | --- | --- | --- | --- | --- |
| Cc1cnc2c(C(=O)O)c(Cl)ccc2c1 | inactive | inactive | inactive | inactive | inactive | -0.863% | inactive | inactive | inactive | inactive |
| Nc1ccc(Cl)cc1C(=O)c1ccccc1F | inactive | inactive | inactive | inactive | inactive | 7.6% [at 42.5 µM] | inactive | inactive |  |  |
| CC(Cc1ccc(OCC(=O)O)cc1)NCC(O)c1csc(C(F)(F)F)n1 (configuration not stated) | inactive | inactive | inactive | inactive | inactive | 13.9% | inactive | inactive | inactive | inactive |
| Cc1cc2c3c(c1)C(c1ccccc1)=N[C@@H](NC(=O)c1ccncc1)C(=O)N3CC2 | inactive | inactive | inactive | inactive | inactive | -15.6% | inactive | inactive |  | inactive |
| O=[N+]([O-])c1ccccc1-c1ccccc1 | inactive | inactive | inactive | inactive | inactive | -1.13% | inactive | inactive | inactive | inactive |
| COc1nc(C)nc(NC(=O)NS(=O)(=O)c2ccccc2Cl)n1 | inactive | inactive | inactive | inactive | inactive | 7.61% | inactive | inactive | inactive | inactive |
| ClSC(Cl)(Cl)Cl | inactive | inactive | inactive | inactive | inactive | 1.32% | inactive | inactive | inactive | inactive |
| ClC1=C(Cl)[C@]2(Cl)[C@@H]3[C@H]4C[C@H]([C@@H]5O[C@H]45)[C@@H]3[C@@]1(Cl)C2(Cl)Cl | inactive | inactive | inactive | inactive |  | -25% | inactive | inactive | inactive | inactive |
| CCNS(=O)(=O)C(F)(F)C(F)(F)C(F)(F)C(F)(F)C(F)(F)C(F)(F)C(F)(F)C(F)(F)F | inactive | inactive | inactive | inactive | inactive | -10.2% | inactive | inactive | inactive | inactive |
| C[C@H]1[C@H](c2ccc(Cl)cc2)SC(=O)N1C(=O)NC1CCCCC1 | inactive | inactive | inactive | inactive | 30.6 µM (active) | -41.4% | inactive | 49 µM (active) |  | inactive |
| CCN(CC)CCN1C(=O)CN=C(c2ccccc2F)c2cc(Cl)ccc21 | inactive | inactive | inactive | inactive | inactive | -10.4% [at 42.5 µM] | inactive | inactive | inactive | inactive |
| Clc1ccc(C2(Cn3cncn3)OCCO2)c(Cl)c1 | inactive | inactive | inactive | inactive | inactive | -6.38% | inactive | inactive | inactive | inactive |
| Cc1ccccc1OP(=O)(Oc1ccccc1C)Oc1ccccc1C | inactive | inactive | inactive | 90.1 µM (active) | inactive | -4.53% | inactive |  | inactive | inactive |
| CC(Cc1ccc2c(c1)OCO2)NO (configuration not stated) | inactive | inactive | inactive | inactive | inactive | -3.14% | inactive | inactive |  | inactive |
| Cc1nn(-c2cc(NS(C)(=O)=O)c(Cl)cc2Cl)c(=O)n1C(F)F | inactive | inactive | inactive | inactive | inactive | -8.62% | inactive | inactive | inactive |  |
| CN=C=O | inactive | inactive | inactive | inactive | inactive | 0.484% | inactive | inactive |  |  |
| Oc1cc(Cl)cc(Cl)c1 | inactive | inactive | inactive | 90.7 µM (active) | 61.8 µM (active) | -48.8% | inactive |  | inactive | inactive |
| CCOP(=O)(OCC)Oc1cc(C)nc(C(C)C)n1 | inactive | inactive | inactive | inactive | inactive | -6.77% | inactive | inactive | inactive | inactive |
| Cc1ccn2nc(S(=O)(=O)Nc3c(F)cccc3F)nc2n1 | inactive | inactive | inactive | inactive | inactive | 1.87% | inactive | inactive | inactive | inactive |
| O=C(CCCCl)c1ccc(F)cc1 | inactive | inactive | inactive | inactive | inactive | 7.87% [at 42.5 µM] | inactive | inactive | inactive |  |
| CCN(CC)Cc1nccn1-c1ccc([N+](=O)[O-])cc1C(=O)c1ccccc1Cl | inactive | inactive | inactive | inactive | inactive | -10.7% [at 42.5 µM] | inactive | inactive | inactive | inactive |
| CCOC(=O)CCN(SN(C)C(=O)Oc1cccc2c1OC(C)(C)C2)C(C)C | inactive | inactive | inactive | inactive | 61.1 µM (active) | -43.3% | inactive | inactive | inactive | inactive |
| CCOP(=S)(OCC)Oc1cc(C)nc(N(CC)CC)n1 | inactive | inactive | inactive | inactive |  | -21.1% | inactive | inactive | inactive | inactive |
